# Key:
# Experiment in all cases: DAPPL (digital affinity profiling via proximity ligation, sequencing); 10 mM Tris-HCl pH 7.5, 50 mM NaCl, 1 mM DTT, 4% glycerol, room temperature, 30 min; GST-TFs on glutathione beads, 16-mer random dsDNA library, 0.1% formaldehyde crosslink after washing; high values mean tight binding
# [1] = biological target: T1, FLI1 (Homo sapiens, UniProt Q01543 1-452); settings: protein: recombinant; tags: N-terminal GST; dsDNA, one strand shown
# T1 sequence: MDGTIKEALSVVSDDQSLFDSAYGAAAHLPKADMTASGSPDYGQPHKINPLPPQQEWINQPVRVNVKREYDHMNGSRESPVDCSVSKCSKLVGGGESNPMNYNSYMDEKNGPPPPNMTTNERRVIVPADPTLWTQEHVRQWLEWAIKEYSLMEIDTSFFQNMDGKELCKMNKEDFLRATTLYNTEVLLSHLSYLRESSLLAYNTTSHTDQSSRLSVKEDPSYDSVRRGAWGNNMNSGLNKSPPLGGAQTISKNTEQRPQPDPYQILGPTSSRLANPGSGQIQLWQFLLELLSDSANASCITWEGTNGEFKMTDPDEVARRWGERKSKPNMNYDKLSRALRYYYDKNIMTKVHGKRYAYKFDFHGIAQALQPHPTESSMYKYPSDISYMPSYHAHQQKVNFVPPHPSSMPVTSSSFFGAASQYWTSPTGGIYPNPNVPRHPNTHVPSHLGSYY
# How it was run: (§1)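 Each value of binding signal is a hexamer's read frequency for a factor divided by the same hexamer's frequency in the tag-only sample. Barcoded, bead-captured GST fusions of human transcription factors made in yeast were pooled with that sample and incubated with 200 nmole of a random double-stranded 16-mer DNA library in Tris/NaCl/DTT/glycerol buffer at room temperature for 30 min. Washing, 0.1% formaldehyde crosslinking, proximity ligation, PCR and Illumina NextSeq500 sequencing followed.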
# [2] = biological target: T2, ELK1 (Homo sapiens, UniProt P19419 1-428); settings: protein: recombinant; tags: N-terminal GST; dsDNA, one strand shown
# T2 sequence: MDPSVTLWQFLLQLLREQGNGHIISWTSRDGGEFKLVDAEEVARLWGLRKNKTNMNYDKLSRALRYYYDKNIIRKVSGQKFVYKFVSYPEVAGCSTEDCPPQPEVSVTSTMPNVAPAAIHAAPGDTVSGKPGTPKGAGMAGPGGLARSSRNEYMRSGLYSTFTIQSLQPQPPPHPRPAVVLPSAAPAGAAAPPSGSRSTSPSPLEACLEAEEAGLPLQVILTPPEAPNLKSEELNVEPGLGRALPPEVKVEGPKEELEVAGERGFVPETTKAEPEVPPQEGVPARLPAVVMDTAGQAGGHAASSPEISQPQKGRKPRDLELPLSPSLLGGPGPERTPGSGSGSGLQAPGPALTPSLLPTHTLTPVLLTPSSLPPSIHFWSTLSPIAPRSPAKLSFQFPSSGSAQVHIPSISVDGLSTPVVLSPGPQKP
# How it was run: as §1
# [3] = biological target: T3, GABPA (Homo sapiens, UniProt Q06546 1-454); settings: protein: recombinant; tags: N-terminal GST; dsDNA, one strand shown
# T3 sequence: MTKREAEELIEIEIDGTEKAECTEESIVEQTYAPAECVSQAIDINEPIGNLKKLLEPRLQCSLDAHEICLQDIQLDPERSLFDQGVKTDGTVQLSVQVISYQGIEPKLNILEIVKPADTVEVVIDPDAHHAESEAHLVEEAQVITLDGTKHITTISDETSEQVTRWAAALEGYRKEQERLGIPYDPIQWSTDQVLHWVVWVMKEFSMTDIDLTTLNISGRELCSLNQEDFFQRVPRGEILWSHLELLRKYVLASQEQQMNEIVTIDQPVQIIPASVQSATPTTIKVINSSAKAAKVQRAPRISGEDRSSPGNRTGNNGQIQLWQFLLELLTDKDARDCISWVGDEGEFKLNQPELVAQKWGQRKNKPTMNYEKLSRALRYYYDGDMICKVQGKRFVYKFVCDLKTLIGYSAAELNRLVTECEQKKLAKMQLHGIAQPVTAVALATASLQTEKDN
# How it was run: as §1
# [4] = biological target: T4, ERG (Homo sapiens, UniProt P11308 1-479); settings: protein: recombinant; tags: N-terminal GST; dsDNA, one strand shown
# T4 sequence: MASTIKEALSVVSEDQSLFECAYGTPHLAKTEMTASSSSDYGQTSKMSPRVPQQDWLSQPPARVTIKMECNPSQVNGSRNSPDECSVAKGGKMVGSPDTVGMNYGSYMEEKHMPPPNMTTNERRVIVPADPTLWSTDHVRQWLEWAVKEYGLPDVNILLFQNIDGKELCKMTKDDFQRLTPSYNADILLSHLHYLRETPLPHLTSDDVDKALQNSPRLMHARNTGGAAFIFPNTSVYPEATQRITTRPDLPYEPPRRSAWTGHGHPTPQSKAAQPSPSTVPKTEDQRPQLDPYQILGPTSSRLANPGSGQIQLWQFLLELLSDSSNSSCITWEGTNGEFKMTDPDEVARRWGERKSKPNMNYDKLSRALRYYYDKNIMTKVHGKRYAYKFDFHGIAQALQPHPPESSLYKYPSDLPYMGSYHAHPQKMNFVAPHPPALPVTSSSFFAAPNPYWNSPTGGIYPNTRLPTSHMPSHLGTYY
# How it was run: as §1
# [5] = biological target: ELF1 (Homo sapiens, UniProt P32519 1-619); settings: protein: recombinant; tags: N-terminal GST; dsDNA, one strand shown
# How it was run: as §1
# [6] = biological target: T5, EHF (Homo sapiens, UniProt Q9NZC4 1-300); settings: protein: recombinant; tags: N-terminal GST; dsDNA, one strand shown
# T5 sequence: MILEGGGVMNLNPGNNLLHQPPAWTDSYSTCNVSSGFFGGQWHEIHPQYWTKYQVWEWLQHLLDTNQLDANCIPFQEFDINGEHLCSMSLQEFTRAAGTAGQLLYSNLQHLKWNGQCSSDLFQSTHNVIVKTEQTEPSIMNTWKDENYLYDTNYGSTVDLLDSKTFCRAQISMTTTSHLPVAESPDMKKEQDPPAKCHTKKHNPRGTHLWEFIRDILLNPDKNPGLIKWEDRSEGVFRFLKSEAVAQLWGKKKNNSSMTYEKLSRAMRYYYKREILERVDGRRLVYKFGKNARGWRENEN
# How it was run: as §1
# [7] = biological target: SPI1 (Homo sapiens, UniProt P17947 1-270); settings: protein: recombinant; tags: N-terminal GST; dsDNA, one strand shown
# How it was run: as §1
# [8] = biological target: SPIB (Homo sapiens, UniProt Q01892 1-262); settings: protein: recombinant; tags: N-terminal GST; dsDNA, one strand shown
# How it was run: as §1
# [9] = biological target: T6, ELK3 (Homo sapiens, UniProt P41970 1-407); settings: protein: recombinant; tags: N-terminal GST; dsDNA, one strand shown
# T6 sequence: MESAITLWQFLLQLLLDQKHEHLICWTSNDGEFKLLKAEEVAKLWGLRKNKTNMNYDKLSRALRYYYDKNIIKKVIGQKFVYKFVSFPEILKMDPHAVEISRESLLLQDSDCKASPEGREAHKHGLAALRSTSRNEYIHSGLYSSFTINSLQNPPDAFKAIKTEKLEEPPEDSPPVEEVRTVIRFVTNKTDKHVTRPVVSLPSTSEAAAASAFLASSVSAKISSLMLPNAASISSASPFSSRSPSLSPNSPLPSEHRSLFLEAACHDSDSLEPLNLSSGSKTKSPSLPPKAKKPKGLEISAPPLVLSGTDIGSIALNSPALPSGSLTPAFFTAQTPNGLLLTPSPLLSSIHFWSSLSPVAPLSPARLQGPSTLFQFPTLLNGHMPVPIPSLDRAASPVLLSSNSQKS
# How it was run: as §1
# [10] = biological target: T7, FEV (Homo sapiens, UniProt Q99581 1-238); settings: protein: recombinant; tags: N-terminal GST; dsDNA, one strand shown
# T7 sequence: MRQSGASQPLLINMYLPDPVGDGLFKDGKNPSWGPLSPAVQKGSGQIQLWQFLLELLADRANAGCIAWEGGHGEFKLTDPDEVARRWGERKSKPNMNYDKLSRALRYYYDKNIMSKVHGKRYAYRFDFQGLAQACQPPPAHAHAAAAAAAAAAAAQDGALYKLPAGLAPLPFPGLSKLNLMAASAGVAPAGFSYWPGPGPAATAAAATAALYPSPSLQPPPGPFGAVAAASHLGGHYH
# How it was run: as §1
# [11] = biological target: ETV5 (Homo sapiens, UniProt P41161 1-510); settings: protein: recombinant; tags: N-terminal GST; dsDNA, one strand shown
# How it was run: as §1
# [12] = biological target: HSF1 (Homo sapiens, UniProt Q00613 1-529); settings: protein: recombinant; tags: N-terminal GST; chain copies: 3; dsDNA, one strand shown
# How it was run: as §1
# [13] = biological target: T8, SPIC (Homo sapiens, UniProt Q8N5J4 1-248); settings: protein: recombinant; tags: N-terminal GST; dsDNA, one strand shown
# T8 sequence: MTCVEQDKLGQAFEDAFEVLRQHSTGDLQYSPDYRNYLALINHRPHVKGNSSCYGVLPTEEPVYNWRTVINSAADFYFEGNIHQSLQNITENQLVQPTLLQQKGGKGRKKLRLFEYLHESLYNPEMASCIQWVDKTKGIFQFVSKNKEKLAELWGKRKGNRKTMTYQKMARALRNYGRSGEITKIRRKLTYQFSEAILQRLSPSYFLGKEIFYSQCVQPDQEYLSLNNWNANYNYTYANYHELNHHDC
# How it was run: as §1
# [14] = biological target: ELF4 (Homo sapiens, UniProt Q99607 1-663); settings: protein: recombinant; tags: N-terminal GST; dsDNA, one strand shown
# How it was run: as §1
# [15] = biological target: T9, ELK4 (Homo sapiens, UniProt P28324-2 1-405); settings: protein: recombinant; tags: N-terminal GST; dsDNA, one strand shown
# T9 sequence: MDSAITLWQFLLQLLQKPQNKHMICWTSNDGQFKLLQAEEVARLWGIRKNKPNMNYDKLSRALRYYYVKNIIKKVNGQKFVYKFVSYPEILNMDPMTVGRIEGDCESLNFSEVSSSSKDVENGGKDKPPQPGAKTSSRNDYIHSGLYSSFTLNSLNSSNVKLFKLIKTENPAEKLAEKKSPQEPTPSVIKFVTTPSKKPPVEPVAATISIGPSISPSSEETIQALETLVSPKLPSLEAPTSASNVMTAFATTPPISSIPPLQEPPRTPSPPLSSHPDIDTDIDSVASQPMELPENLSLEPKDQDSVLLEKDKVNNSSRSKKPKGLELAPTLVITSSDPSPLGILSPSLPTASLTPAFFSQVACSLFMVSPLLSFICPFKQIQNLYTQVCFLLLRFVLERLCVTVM
# How it was run: as §1
# [16] = biological target: T10, ETV2 (Homo sapiens, UniProt O00321 1-342); settings: protein: recombinant; tags: N-terminal GST; dsDNA, one strand shown
# T10 sequence: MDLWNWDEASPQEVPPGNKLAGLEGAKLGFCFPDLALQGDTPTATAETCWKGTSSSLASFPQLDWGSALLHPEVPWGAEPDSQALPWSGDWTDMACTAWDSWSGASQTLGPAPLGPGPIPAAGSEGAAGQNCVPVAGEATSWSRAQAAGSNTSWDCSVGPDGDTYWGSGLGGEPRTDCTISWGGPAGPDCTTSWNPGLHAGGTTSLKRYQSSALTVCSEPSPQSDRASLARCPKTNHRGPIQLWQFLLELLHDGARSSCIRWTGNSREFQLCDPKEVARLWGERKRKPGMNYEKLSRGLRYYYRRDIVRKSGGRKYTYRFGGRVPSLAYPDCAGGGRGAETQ
# How it was run: as §1
# [17] = biological target: T11, ELF3 (Homo sapiens, UniProt P78545 1-371); settings: protein: recombinant; tags: N-terminal GST; dsDNA, one strand shown
# T11 sequence: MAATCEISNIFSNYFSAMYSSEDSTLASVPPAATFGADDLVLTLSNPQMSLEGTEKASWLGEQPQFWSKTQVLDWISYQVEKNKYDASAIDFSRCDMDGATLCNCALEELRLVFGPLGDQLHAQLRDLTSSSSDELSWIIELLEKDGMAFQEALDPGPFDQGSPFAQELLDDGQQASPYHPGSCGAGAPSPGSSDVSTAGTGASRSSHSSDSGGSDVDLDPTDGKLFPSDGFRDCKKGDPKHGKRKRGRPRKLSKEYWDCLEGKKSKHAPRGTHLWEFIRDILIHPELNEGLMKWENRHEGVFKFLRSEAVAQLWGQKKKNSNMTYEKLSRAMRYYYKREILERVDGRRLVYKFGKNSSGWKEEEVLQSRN
# How it was run: as §1
# [18] = biological target: CRX (Homo sapiens, UniProt O43186 1-299); settings: protein: recombinant; tags: N-terminal GST; dsDNA, one strand shown
# How it was run: as §1
# [19] = biological target: ETV1 (Homo sapiens, UniProt P50549 1-477); settings: protein: recombinant; tags: N-terminal GST; dsDNA, one strand shown
# How it was run: as §1
# Sequence of ELF1 (P32519 whole entry): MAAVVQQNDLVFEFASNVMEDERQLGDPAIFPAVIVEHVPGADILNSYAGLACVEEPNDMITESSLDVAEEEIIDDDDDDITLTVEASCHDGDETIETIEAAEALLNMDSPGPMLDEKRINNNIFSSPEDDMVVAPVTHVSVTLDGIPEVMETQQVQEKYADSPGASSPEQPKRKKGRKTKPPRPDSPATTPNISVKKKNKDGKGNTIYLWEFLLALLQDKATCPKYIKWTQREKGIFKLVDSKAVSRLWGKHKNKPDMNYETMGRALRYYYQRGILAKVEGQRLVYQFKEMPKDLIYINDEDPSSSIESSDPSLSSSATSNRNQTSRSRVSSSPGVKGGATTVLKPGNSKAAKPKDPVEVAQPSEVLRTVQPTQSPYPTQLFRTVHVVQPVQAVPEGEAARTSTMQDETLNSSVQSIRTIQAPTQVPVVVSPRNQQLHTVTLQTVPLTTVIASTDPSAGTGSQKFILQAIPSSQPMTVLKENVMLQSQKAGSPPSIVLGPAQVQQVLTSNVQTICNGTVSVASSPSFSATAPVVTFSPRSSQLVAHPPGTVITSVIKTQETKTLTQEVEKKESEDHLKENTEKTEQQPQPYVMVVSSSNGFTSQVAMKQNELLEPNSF
# Sequence of ELF4 (Q99607 whole entry): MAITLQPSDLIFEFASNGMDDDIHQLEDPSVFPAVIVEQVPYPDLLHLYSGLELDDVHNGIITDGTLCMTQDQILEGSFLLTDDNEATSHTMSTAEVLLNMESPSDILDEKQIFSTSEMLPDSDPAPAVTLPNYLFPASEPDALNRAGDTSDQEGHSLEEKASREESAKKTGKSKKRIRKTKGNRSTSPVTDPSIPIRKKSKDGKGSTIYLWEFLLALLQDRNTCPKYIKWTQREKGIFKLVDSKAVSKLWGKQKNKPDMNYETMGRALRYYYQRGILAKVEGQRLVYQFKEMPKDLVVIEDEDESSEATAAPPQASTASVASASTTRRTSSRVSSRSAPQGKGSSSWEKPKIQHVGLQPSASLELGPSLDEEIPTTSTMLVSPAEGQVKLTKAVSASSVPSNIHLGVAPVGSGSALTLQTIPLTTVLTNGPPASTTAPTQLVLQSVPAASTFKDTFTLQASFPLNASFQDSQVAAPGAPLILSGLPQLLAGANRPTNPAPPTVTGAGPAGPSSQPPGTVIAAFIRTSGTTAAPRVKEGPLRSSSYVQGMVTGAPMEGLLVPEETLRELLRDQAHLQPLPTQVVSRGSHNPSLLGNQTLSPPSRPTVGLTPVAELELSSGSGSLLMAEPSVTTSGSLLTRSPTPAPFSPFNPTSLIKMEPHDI
# Sequence of CRX (O43186 whole entry): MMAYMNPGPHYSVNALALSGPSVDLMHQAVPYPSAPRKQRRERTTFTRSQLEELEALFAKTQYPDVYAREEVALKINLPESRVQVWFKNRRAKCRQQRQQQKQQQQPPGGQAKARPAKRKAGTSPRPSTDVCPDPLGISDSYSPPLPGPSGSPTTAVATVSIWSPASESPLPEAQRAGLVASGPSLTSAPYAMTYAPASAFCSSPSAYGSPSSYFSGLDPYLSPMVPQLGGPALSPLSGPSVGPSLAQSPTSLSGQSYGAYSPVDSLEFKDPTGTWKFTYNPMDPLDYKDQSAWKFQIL
# Sequence of SPIB (Q01892 whole entry): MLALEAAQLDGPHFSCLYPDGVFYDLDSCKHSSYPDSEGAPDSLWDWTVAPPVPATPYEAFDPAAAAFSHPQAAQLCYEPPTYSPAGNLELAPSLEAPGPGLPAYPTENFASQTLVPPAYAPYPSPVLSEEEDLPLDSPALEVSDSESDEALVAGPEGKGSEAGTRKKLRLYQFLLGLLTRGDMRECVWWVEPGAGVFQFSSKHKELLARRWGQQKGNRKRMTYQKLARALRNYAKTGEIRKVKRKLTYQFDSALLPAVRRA
# Sequence of HSF1 (Q00613 whole entry): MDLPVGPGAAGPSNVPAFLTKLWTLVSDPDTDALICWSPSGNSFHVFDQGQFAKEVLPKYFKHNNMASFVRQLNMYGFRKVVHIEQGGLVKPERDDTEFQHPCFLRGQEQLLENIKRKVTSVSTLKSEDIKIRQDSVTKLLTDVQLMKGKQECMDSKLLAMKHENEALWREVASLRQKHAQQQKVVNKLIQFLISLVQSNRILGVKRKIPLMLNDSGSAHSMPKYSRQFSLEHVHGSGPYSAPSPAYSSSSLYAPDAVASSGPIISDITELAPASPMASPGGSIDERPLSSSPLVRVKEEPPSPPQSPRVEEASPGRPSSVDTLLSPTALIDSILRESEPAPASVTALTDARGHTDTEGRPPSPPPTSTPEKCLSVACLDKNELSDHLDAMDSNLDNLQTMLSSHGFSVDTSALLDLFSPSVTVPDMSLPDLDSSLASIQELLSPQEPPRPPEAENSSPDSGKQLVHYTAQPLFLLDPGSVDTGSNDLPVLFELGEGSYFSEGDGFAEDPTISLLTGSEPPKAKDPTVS
# Sequence of ETV5 (P41161 whole entry): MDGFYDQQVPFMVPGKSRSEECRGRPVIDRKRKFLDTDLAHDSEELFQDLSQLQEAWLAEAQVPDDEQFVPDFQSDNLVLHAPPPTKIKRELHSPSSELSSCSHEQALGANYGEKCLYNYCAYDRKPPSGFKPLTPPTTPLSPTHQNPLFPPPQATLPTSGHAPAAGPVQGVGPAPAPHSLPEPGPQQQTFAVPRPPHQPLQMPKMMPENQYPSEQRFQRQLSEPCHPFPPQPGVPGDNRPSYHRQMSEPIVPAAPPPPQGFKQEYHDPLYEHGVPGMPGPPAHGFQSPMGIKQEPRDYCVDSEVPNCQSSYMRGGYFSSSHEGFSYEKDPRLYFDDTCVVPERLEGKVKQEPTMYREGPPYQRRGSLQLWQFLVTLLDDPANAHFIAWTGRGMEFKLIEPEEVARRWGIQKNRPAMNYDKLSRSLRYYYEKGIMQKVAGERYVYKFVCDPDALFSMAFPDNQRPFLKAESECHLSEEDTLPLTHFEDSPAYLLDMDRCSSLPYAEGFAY
# Sequence of ETV1 (P50549 whole entry): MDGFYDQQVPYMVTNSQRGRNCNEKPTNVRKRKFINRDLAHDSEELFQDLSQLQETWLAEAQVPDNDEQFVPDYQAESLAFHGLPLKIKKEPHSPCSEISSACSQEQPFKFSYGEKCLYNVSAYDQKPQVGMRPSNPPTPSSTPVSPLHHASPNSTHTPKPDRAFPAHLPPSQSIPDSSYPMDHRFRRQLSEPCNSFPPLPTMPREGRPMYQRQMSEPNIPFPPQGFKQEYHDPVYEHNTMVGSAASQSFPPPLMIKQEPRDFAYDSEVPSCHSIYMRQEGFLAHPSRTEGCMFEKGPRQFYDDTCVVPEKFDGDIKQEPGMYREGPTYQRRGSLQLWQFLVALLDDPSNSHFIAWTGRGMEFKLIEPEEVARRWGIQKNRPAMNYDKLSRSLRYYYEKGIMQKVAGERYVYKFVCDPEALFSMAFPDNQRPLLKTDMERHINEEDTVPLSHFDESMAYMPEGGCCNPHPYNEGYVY
sequence,measurement,setting,value
TTTAGC,binding signal,[1],"1.04 fold enrichment (6-mer frequency, TF over GST control)"
same,binding signal,[2],"1.05 fold enrichment (6-mer frequency, TF over GST control)"
same,binding signal,[3],"1.2 fold enrichment (6-mer frequency, TF over GST control)"
same,binding signal,[4],"1.16 fold enrichment (6-mer frequency, TF over GST control)"
same,binding signal,[5],"1.19 fold enrichment (6-mer frequency, TF over GST control)"
same,binding signal,[6],"1.12 fold enrichment (6-mer frequency, TF over GST control)"
same,binding signal,[7],"1.05 fold enrichment (6-mer frequency, TF over GST control)"
same,binding signal,[8],"1.14 fold enrichment (6-mer frequency, TF over GST control)"
same,binding signal,[9],"1.09 fold enrichment (6-mer frequency, TF over GST control)"
same,binding signal,[10],"1.11 fold enrichment (6-mer frequency, TF over GST control)"
same,binding signal,[11],"1.03 fold enrichment (6-mer frequency, TF over GST control)"
same,binding signal,[12],"1.25 fold enrichment (6-mer frequency, TF over GST control)"
same,binding signal,[13],"1.07 fold enrichment (6-mer frequency, TF over GST control)"
same,binding signal,[14],"1.2 fold enrichment (6-mer frequency, TF over GST control)"
same,binding signal,[15],"1.13 fold enrichment (6-mer frequency, TF over GST control)"
same,binding signal,[16],"1.13 fold enrichment (6-mer frequency, TF over GST control)"
same,binding signal,[17],"1.08 fold enrichment (6-mer frequency, TF over GST control)"
same,binding signal,[18],"1.64 fold enrichment (6-mer frequency, TF over GST control)"
same,binding signal,[19],"1.18 fold enrichment (6-mer frequency, TF over GST control)"

# — PMC7862700, “An all-to-all approach to the identification of sequence-specific readers for epigenetic DNA modifications on cytosine”
